Active and inactive are the calls of the source. The rule behind the calls is not given here.
Target: Pantothenate synthetase (Mycobacterium tuberculosis (strain ATCC 25618 / H37Rv)) (UniProt P9WIL5)
Experiment: Recombinant Mtb pantothenate synthetase (PanC) inhibitors, coupled enzyme, confirmatory (AID 375);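 note: 0% = full reaction with vehicle and 100% = no enzyme background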
Conditions: coupled enzyme assay; at 10 µM, stronger effect = higher value

Chain of Pantothenate synthetase (Mycobacterium tuberculosis (strain ATCC 25618 / H37Rv)) (P9WIL5 whole entry, looked up): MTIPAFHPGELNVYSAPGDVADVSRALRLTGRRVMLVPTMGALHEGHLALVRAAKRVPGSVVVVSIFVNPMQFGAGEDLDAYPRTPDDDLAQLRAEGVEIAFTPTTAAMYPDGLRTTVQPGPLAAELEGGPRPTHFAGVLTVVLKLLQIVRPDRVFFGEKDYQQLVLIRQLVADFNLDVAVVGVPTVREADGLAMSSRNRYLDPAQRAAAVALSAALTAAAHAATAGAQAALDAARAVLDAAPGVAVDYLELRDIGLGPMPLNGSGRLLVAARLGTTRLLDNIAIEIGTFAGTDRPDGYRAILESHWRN

**Q.** `CCOc1ccc(S(=O)(=O)Nc2cccc(Cl)c2)cc1` was tested. Which inhibition did it give?
**A.** 1% (inactive)

**Q.** Which inhibition does the source give for `COCCN(CCOC)S(=O)(=O)c1ccc(C(=O)Nc2nnc(C3CC3)o2)cc1` here?
**A.** 0% (inactive)

**Q.** `C=CCN1C(=O)/C(=C2/Sc3ccccc3N2C)SC1=Nc1c(C)n[nH]c1C` was tested. Which inhibition did it give?
**A.** 1% (inactive)

**Q.** Which inhibition does the source give for `CCOc1ccccc1NC(=O)CN(c1ccc(C)cc1)S(=O)(=O)c1c(C)noc1C` here?
**A.** 9% (inactive)

**Q.** Which inhibition does the source give for `Cn1nnnc1SCC1=C(C(=O)O)N2C(=O)[C@@H](NC(=O)[C@H](O)c3ccccc3)[C@H]2SC1` here?
**A.** 0% (inactive)

**Q.** `Cc1nnc(SCCCn2c(N3CCCCC3)nc3c2c(=O)[nH]c(=O)n3C)s1` was tested. Which inhibition did it give?
**A.** 0% (inactive)

**Q.** With `CC1CCCC(NC(=O)CSc2ncccc2C(=O)O)C1C` (stereo not given) as the compound, how does the inhibition read?
**A.** 0% (inactive)

**Q.** How did the inhibition turn out when `CC(=O)Nc1ccc(Cc2ccncc2)cc1` was run?
**A.** 0% (inactive)

**Q.** `O=C(COc1ccccc1)Nc1nc2ccccc2[nH]1` was tested. Which inhibition did it give?
**A.** 0% (inactive)

**Q.** How did the inhibition turn out when `CC(C)(C)C(=O)CNS(=O)(=O)c1ccc(S(=O)(=O)NC2CCCC2)cc1` was run?
**A.** 0% (inactive)

**Q.** `CN(CC(=O)N1CCCc2c1c(=O)oc1ccc(O)cc21)Cc1ccccc1` was tested. Which inhibition did it give?
**A.** 0% (inactive)

**Q.** For `Cc1nc2ccc(C(=O)c3ccccc3)cc2[nH]1`, which inhibition is on record?
**A.** 0% (inactive)

**Q.** With `COC(=O)Cn1cc(C(=O)c2cccs2)c2ccccc21` as the compound, how does the inhibition read?
**A.** 0% (inactive)

**Q.** How did the inhibition turn out when `Cc1cccc(NC(=O)Cn2c(=O)n(C)c3ccccc32)c1` was run?
**A.** 0% (inactive)

**Q.** For `CCOc1cccc(C(=O)N(Cc2ccco2)C2CCS(=O)(=O)C2)c1` (stereo not given), which inhibition is on record?
**A.** 6% (inactive)

**Q.** Which inhibition does the source give for `CS(=O)(=O)Nc1ccc(C(=O)NCc2ccc3c(c2)OCO3)cc1` here?
**A.** 4% (inactive)

**Q.** With `CCn1nnc(-c2ccccc2NC(=O)c2ccc(-n3cnnn3)cc2)n1` as the compound, how does the inhibition read?
**A.** 9% (inactive)

**Q.** Which inhibition does the source give for `CCN1C(=O)C2(C(C#N)=C(N)Oc3n[nH]c(C(C)C)c32)c2ccccc21` (stereo not given) here?
**A.** 1% (inactive)

**Q.** For `Cc1cccc(OCC(=O)N2CCC(c3ccccc3)C2)c1` (stereo not given), which inhibition is on record?
**A.** 3% (inactive)

**Q.** `COC(=O)c1ccc(NC(=O)CN2CCN(c3ccc(Cl)cc3)CC2)cc1` was tested. Which inhibition did it give?
**A.** 1% (inactive)

**Q.** For `Cc1c(C(=O)N2CCN(c3ccccc3)CC2)sc2ncnc(N3CCN(c4ccccc4)CC3)c12`, which inhibition is on record?
**A.** 0% (inactive)

**Q.** With `COc1ccc2c(c1)c(CC(=O)OCC(=O)O)c(C)n2C(=O)c1ccc(Cl)cc1` as the compound, how does the inhibition read?
**A.** 0% (inactive)

**Q.** How did the inhibition turn out when `CCOC(=O)c1ccc(CC2S/C(=C(\C#N)C(C)=O)NC2=O)cc1` (stereo not given) was run?
**A.** 10% (inactive)

**Q.** `CCCn1c(SCC(=O)N2CCc3ccccc3C2)nc2c1c(=O)n(C)c(=O)n2C` was tested. Which inhibition did it give?
**A.** 1% (inactive)

**Q.** How did the inhibition turn out when `Cc1ccc(C(=O)/C=C/Nc2cccc(O)c2)cc1` was run?
**A.** 8% (inactive)

**Q.** For `COc1ccc(C)cc1-n1nnnc1SCC(=O)NC(=O)NCc1ccco1`, which inhibition is on record?
**A.** 11% (inactive)

**Q.** For `COCCn1c(C)cc(C(=O)CSc2nc3ccccc3c(=O)[nH]2)c1C`, which inhibition is on record?
**A.** 0% (inactive)

**Q.** How did the inhibition turn out when `CSCCC(N=CC1=C(O)CC(C)(C)CC1=O)C(=O)O` (stereo not given) was run?
**A.** 2% (inactive)

**Q.** How did the inhibition turn out when `COc1cccc(-n2nnnc2SCC(=O)NCc2ccco2)c1` was run?
**A.** 0% (inactive)

**Q.** Which inhibition does the source give for `O=c1oc2ccccc2c(N2CCCCC2)c1CN1CCCCC1` here?
**A.** 0% (inactive)

**Q.** Which inhibition does the source give for `Cc1noc(C)c1COc1cccc(C(=O)Oc2ccc3c(c2)OCO3)c1` here?
**A.** 0% (inactive)

**Q.** How did the inhibition turn out when `O=c1[nH]c(=O)n([C@H]2C[C@H](O)[C@@H](CO)O2)cc1F` was run?
**A.** 0% (inactive)

**Q.** How did the inhibition turn out when `COc1ccccc1-n1cnc2cc(NS(=O)(=O)c3ccccc3)ccc21` was run?
**A.** 0% (inactive)

**Q.** With `CCN(C1CCCCC1)S(=O)(=O)c1ccc(S(=O)(=O)N2CCN(CCC#N)CC2)cc1` as the compound, how does the inhibition read?
**A.** 0% (inactive)

**Q.** For `CC(=O)N1CCN=C1SCc1ccc(Br)cc1`, which inhibition is on record?
**A.** 4% (inactive)

**Q.** For `CCOc1ccc(OCc2ccc(C(=O)Nc3cccc(C)n3)o2)cc1`, which inhibition is on record?
**A.** 7% (inactive)

**Q.** With `CCOC(=O)C1CCCN(c2cc(=O)n(Cc3ccc(F)cc3)c(=O)[nH]2)C1` (stereo not given) as the compound, how does the inhibition read?
**A.** 2% (inactive)

**Q.** For `CCCCCCCCNC(C)C(O)c1ccc(SC(C)C)cc1` (stereo not given), which inhibition is on record?
**A.** 0% (inactive)

**Q.** `COC(=O)c1sc(NC(=O)c2ccoc2C)nc1C` was tested. Which inhibition did it give?
**A.** 0% (inactive)

**Q.** For `O=C(O)CCc1ccc(-c2ccc(F)cc2)n1CCC(=O)O`, which inhibition is on record?
**A.** 0% (inactive)
